The text below walks through data of PubChem BioAssay AID463173 (ICCB-Longwood Screening Facility, Harvard Medical School, 2010).

The campaign covered roughly 52,000 compounds. About 4,300 (8.3%) were called active. This is one part of a sample in which actives are shown more often than they occur. Unmarked numbers belong to inactive results. Rule as the data show it: active = survival mostly below about 52% (no sharp cut-off); inactive = mostly above about 56%.

In the experiment the test system is DeltatarO mutant. The experiment is described as follows: growth inhibition of S. aureus wild type versus tarO mutant, primary screen, teichoic acid synthesis inhibitors, RN4220, OD600 (AID 463173). To be noted: OD600, 18 h, stronger effect = lower value, screened at 18.75 µg/mL (by protocol).
Take `COc1ccc(-c2noc(-c3ccc(NCC4CCCO4)c([N+](=O)[O-])c3)n2)cc1OC` (stereo not drawn): the survival is 54%.
With `CCCn1c(=O)c2sccc2n2c(CCCC(=O)Nc3ccc(Oc4ccc(Cl)cc4)cc3)nnc12` the figure was 98%; with `O=C(C1CCC(CNS(=O)(=O)c2ccc(Br)s2)CC1)N1CCN(c2ccc(F)cc2)CC1` (stereo not drawn), 74%; with `CCC(=O)NCc1nc2ccccc2n1Cc1ccccc1`, 122%.
With `Cc1ccc(CNC(=O)CC(C)S(=O)(=O)c2cc3c(cc2C)NC(=O)CO3)cc1` (stereo not drawn), the survival is 89%.
As to `CCOc1ccc(CCNC(=O)c2cc3c(s2)-c2c(C)cccc2OC3)cc1`, the survival is 98%.
With `O=C(Cn1nc2c(cc1=O)CCCC2)NCc1ccccc1Cl` the figure was 144%; with `COc1ccc(OCC(=O)N2CCN(C(=O)c3cccc(OC)c3)CC2)cc1`, 72%.
Regarding `CCOc1ccc(C(=O)NCc2ccc3c(c2)CCN3C(=O)c2ccc(Cl)cc2)cc1`, the survival was 91%.
`Cc1cccc(-n2ccnc2SCC(=O)Nc2nc3ccccc3s2)c1`: the survival was 93%.
In the case of `Cc1cc2nn(-c3ccccc3)nc2cc1NC(=O)c1cccc2c(Cl)cccc12`, the survival was 43% (active).
For `Cc1cccc(N2CCn3c2nc2c3c(=O)n(CCCc3ccccc3)c(=O)n2C)c1`, the survival was 76%.
For the compound `CCN(C(=O)CN(C)S(=O)(=O)c1ccc2c(c1)c(=O)n(C)c(=O)n2C)c1ccc(OC)cc1`, the survival is 90%.
Turning to `COc1ccc2sc(C)[n+](CCO)c2c1`, the survival is 81%.
Take `CCOc1cc(Cl)c(S(=O)(=O)n2ccnc2)cc1Cl`: the survival is 73%.
Consider `Oc1c(C(c2ccccc2Cl)N2CCCC2)sc2nc(-c3ccco3)nn12` (stereo not drawn), for which the survival is 83%.
Turning to `Cc1ccc(C(=O)CSc2nnc3ccc4ccccc4n23)cc1`, the survival is 60%.
In the case of `COc1ccccc1N1CCN(C(=O)c2cn(C)c3ccc(S(=O)(=O)N4CCOCC4)cc3c2=O)CC1`, the survival is 84%.
Consider `Cc1ccc(CNC(=O)CSc2ccc(-c3sc(-c4ccccc4)nc3C)nn2)cc1`, for which the survival is 93%.
With `C#CCSc1nc2sc3c(c2c(=O)n1Cc1ccccc1)CCCC3`, the survival was 33% (active).
For `Cc1cccc(CN2C(=O)c3ccccc3S(=O)(=O)c3ccc(C(=O)OCC4CCCO4)cc32)c1` (stereo not drawn), the survival is 90%.
As for `O=C(Oc1ccccc1)c1ccc(F)cc1`, the survival was 74%.
For `O=C(c1ccccc1Br)N(Cc1ccco1)Cc1ccco1`, the survival is 45% (active).
Consider `O=C(NCCSc1c[nH]c2ccccc12)c1ccc(Cl)cc1`, for which the survival was 47% (active).
As for `Cc1ccc(C(=O)CSc2nc3cc(C(=O)NC4CCCC4)ccc3c(=O)n2CC2CCCO2)c(C)c1` (stereo not drawn), the survival was 91%.
In the case of `Cc1ccc(-c2ccc(CCC(=O)O)n2-c2ccc(C(C)C)cc2)cc1`, the survival is 44%.
On to `CCOc1ccc(CCNC(=O)c2oc(=O)c3ccccc3c2-c2ccc(C)cc2)cc1OCC`, for which the survival is 70%.
For `O=C(COc1ccc(Cl)cc1Cl)Nc1cccc2cccnc12`, the survival is 79%.
`COC(=O)c1c(-c2cccs2)csc1NC(=O)COc1ccccc1`: the survival was 78%.
In the case of `CCc1cccc(NC(=O)Cn2c(=O)n(CCC(=O)NCC3CCCO3)c(=O)c3cc(OC)c(OC)cc32)c1` (stereo not drawn), the survival was 62%.
Regarding `Cc1ccc(C(=O)c2cn(CC(=O)NCc3ccccc3)c3nc(C)ccc3c2=O)cc1`, the survival was 95%.
With `CCN1CCc2nc3sc(C(=O)Nc4ccccc4OC(F)(F)F)c(N)c3cc2C1` the figure was 44% (active).
As for `Cc1cccc2sc(N(Cc3cccnc3)C(=O)CCOc3ccccc3)nc12`, the survival was 82%.
Consider `O=C(CCc1ccccc1)NCc1ccco1`, for which the survival is 88%.
As to `N#Cc1c(/N=C/c2ccco2)oc(-c2ccccc2)c1-c1ccccc1`, the survival is 98%.
Regarding `COc1cccc(-c2cc(C(F)(F)F)n3nc(-c4ccc(C)cc4)cc3n2)c1`, the survival was 142%.
As to `O=C(NC1CCCCC1)c1ccc(S(=O)(=O)N2CCCC2)cc1`, the survival is 79%.
With `CCOC(=O)c1c(NC(=O)/C=C/c2ccc(OCC)c(OC)c2)sc2c1CCC2` the figure was 56%; with `Cc1ccc(CN2CCCN(CC(=O)Nc3ccc(C)cc3C)S2(=O)=O)cc1`, 89%; with `Cc1cccc(N2CCN(S(=O)(=O)c3ccc4c(c3)CCCN4C(=O)C3CCC3)CC2C)c1` (stereo not drawn), 77%.
In the case of `COc1cc2c(cc1OC)C1=C(C#N)CN(C3CCCCC3)CN1CC2`, the survival was 83%.
For the compound `CCc1ccc(NC(=O)[C@H](Cc2ccccc2)N2Cc3ccccc3C2=O)cc1`, the survival was 88%.
`CCC(C)NC(=O)c1ccc2c(c1)N(Cc1ccccc1)C(=O)c1ccccc1S2` (stereo not drawn): the survival was 92%.
In the case of `Cc1ccc(N2CC(NC(=O)CCc3ccccc3)CC2=O)cc1` (stereo not drawn), the survival was 20% (active).
Turning to `O=C(Cn1ncc2c3ccccc3n(Cc3ccccc3F)c2c1=O)NCCCc1ccccc1`, the survival is 81%.
Turning to `CCOC(=O)c1cnc2c(ccc3ccccc32)c1Nc1ccccc1OCC`, the survival is 126%.
Regarding `Cc1ccccc1CSc1nc2cc(C(=O)NC3CCCC3)ccc2c(=O)n1Cc1ccccc1`, the survival was 107%.
For `CCCCOc1cccc(C(=O)N(Cc2sccc2C)C2CCS(=O)(=O)C2)c1` (stereo not drawn), the survival is 73%.
On to `CCOc1ccc(-n2c(SC(C)C(=O)OC)nc3c([nH]c4ccccc43)c2=O)cc1` (stereo not drawn), for which the survival is 0% (active).
With `CCC(C#CCN1CCCCC1)(CC)OC(C)=O`, the survival was 98%.
With `COc1ccccc1N1CCN(S(=O)(=O)c2ccc(-c3cnc(C4CC4)o3)cc2)CC1`, the survival was 113%.
With `COc1ccc(-n2nc(C(=O)Nc3ccc(C(C)=O)cc3)nc2-c2ccccc2)cc1` the figure was 49% (active); with `CCc1cccc(NC(=O)Cn2nc(-c3ccc(OC)cc3)ccc2=O)c1`, 83%.
For the compound `COc1ccccc1CNC(=O)c1ccc2c(c1)N(Cc1cccc(Cl)c1)C(=O)c1ccccc1S2(=O)=O`, the survival was 37% (active).
With `CCCCNc1nc2c(c(=O)n(C)c(=O)n2C)n1CC(O)COc1ccccc1C` (stereo not drawn) the figure was 42% (active); with `CCOc1ccc2c(c1)[C@@H]1C=CC[C@@H]1[C@H](c1ccccc1Cl)N2`, -10% (active).
With `CCN(c1ccccc1)S(=O)(=O)c1nnc(NC(=O)COc2ccccc2F)s1` the figure was 31% (active).
As for `Cc1cccc(NC(=O)c2c(NC(=O)C(F)(F)F)sc3c2CCCCC3)c1`, the survival was -3% (active).
Regarding `COc1ccc(OC)c(CNC(=O)c2ccc(Sc3ccc(Cl)cc3)c(NC(C)=O)c2)c1`, the survival is 83%.
As to `COc1ccc(-c2cc(C(F)(F)F)nc(SCCC(=O)N3CCN(C)CC3)n2)cc1`, the survival is 114%.
With `CCn1cc(C(=O)NCCCOC)c(=O)c2cc(S(=O)(=O)N3CCCC3)ccc21` the figure was 92%; with `O=c1n(Cc2ccc([N+](=O)[O-])cc2)c2ccccc2c2nc(-c3ccccc3)nn12`, 129%.
Consider `CCCc1cc(N2CCN(c3ccccc3F)CC2)n2cnnc2n1`, for which the survival is 75%.
In the case of `Cc1ccc(NC(=O)Cn2c(=O)c3ccccc3n3nncc23)cc1`, the survival was 114%.
Regarding `O=C(CSC1=NC2CCCCC2N1)N1CCOCC1` (stereo not drawn), the survival was 83%.
With `CC1Cc2cc(S(=O)(=O)CCC(=O)Nc3ccccc3F)ccc2N1C(=O)C1CC1` (stereo not drawn) the figure was 100%.
In the case of `CCCn1c(=NC(=O)c2c(-c3c(F)cccc3Cl)noc2C)c(C(=O)OCC)cc2c(=O)n3ccccc3nc21`, the survival was 164%.
For `COc1ccc(-n2ccnc2SCC(=O)Nc2ccc3c(c2)OCO3)cc1`, the survival is 105%.
Turning to `CC(C)c1ccc(S(=O)(=O)c2nnn3c2nc(NC2CCCC2)c2sccc23)cc1`, the survival was 65%.
Regarding `COc1ccccc1N1CCN(C(=O)c2cc3c(s2)-c2ccccc2OC3)CC1`, the survival was 88%.
With `Cc1c(C(=O)Nc2ccc(-n3c(C)nc4ccccc4c3=O)cc2)cccc1[N+](=O)[O-]`, the survival is 99%.
Consider `Cc1cc2oc(C(=O)Nc3sc4c(c3C(=O)NCc3ccccc3)CCCC4)cc(=O)c2cc1C`, for which the survival is 39% (active).
With `CCOC(=O)c1ccc(NC(=O)Cn2cc(C(=O)C3CC3)c3ccccc32)cc1` the figure was 68%; with `COc1cccc(C(=O)N(Cc2nc(-c3ccc(Cl)cc3)no2)C(C)C)c1OC`, 66%.
Regarding `Cc1cc(-n2c(C)nc3ccccc3c2=O)ccc1NC(=O)c1cccc([N+](=O)[O-])c1C`, the survival was 0% (active).
With `O=C(NCCc1nc2ccccc2n1Cc1ccc(Cl)cc1Cl)c1ccco1` the figure was 49% (active); with `O=C(NCCc1ccc(Cl)cc1)C(=O)NCC(c1ccco1)S(=O)(=O)c1ccc(Cl)cc1` (stereo not drawn), 94%; with `NC(=O)Cn1c(-c2nonc2N)nc2ccccc21`, 62% (active).
`CCc1ccc(CSc2nc(-c3ccccc3F)nc3c2Cc2c(CO)cnc(C)c2O3)cc1`: the survival is 61%.
For `CC(C)NS(=O)(=O)c1ccc2nc(NC(=O)c3cncc(Br)c3)sc2c1`, the survival is 87%.
`COc1ccc(Cl)cc1NC(=O)Cn1cnc2sc(C)c(S(=O)(=O)N3CCN(c4ccccc4OC)CC3)c2c1=O`: the survival was 79%.
With `CCc1cccc(CC)c1N(COC)C(=O)Cn1c(CC)nc2ccccc21` the figure was 69%; with `CCOC(=O)C1CCCN(C(=O)Cn2ncc3c4ccccc4n(C)c3c2=O)C1` (stereo not drawn), 121%; with `Cc1ccc(CCNC(=O)Cn2nc(-c3ccc(C)cc3)ccc2=O)cc1`, 0% (active).
Regarding `CCC(Oc1ccccc1F)C(=O)N1CCC(c2nc3ccccc3s2)CC1` (stereo not drawn), the survival is 2% (active).
With `CCOCCCNC(=O)c1ccc(-n2c(-c3ccccc3)cc3c2CCCCC3)cc1`, the survival is 49%.
Take `CCCn1ccc2c(OCC(=O)Nc3ccccc3OCC)cccc2c1=O`: the survival was 102%.
Regarding `Cc1ccc(NC(=O)C2CCN(c3nc4ccccc4nc3C(F)(F)F)CC2)cc1C`, the survival is 91%.
On to `Cc1c(Cl)cccc1NC(=O)CCN1C(=O)c2ccccc2Sc2ncccc21`, for which the survival is 78%.
Regarding `CCNC(=S)N1CCC(NC(=O)c2ccccc2)CC1`, the survival is 110%.
With `COc1cccc(CC(=O)Nc2ccc3nc(Nc4cccc(C(F)(F)F)c4)cc(C)c3c2)c1` the figure was 25% (active); with `O=C(Cn1c(-c2cccs2)cc2cc(F)ccc21)NCCCN1CCN(c2ccccc2F)CC1`, 67%.
As to `Cc1ccccc1NS(=O)(=O)c1ccc2[nH]cc(C(=O)NC3CCCCC3)c(=O)c2c1`, the survival was 85%.
